Where “and” joins values, the source holds several entries; their conditions need not be identical. Identical values can stand only once. Results filed as inconclusive are left out. A number with no mark means an inactive call. Calls of active or inactive are those of the source. Calls come from the whole dose curve; as a rule, active = well fitted cell-killing curve with a large enough effect in the repeat runs; inconclusive = weak or mixed curves, or effect the other way; inactive = flat fitted curve, though single readings scatter.

Experimental findings from PubChem BioAssay (Tox21) are described below.
% is set by controls: 0 for no effect and ±100 for the full control effect; potency is the fitted concentration of half-maximal effect.

The nature of the experiment: qHTS RealTime-Glo MT Cell Viability Assay in HEK293 cells - 8 hour (AID 1224887). For activity change, negative = cytotoxicity: top concentration of the series differs between compounds. Note: nearly all actives have a fitted effect of over 50% in size. To be noted: RealTime-Glo luminescence; series mostly up to 76.8 µM; activity change, negative = cytotoxicity: at the top concentration. The text has this: U.S. Tox21 Program National Center for Advancing Translational Sciences [NCATS] NIH Chemical Genomics Center [NCGC] U.S. Environmental Protection Agency [EPA] National Institutes of Environmental Health Sciences [NIEHS] National Toxicology Program [NTP] U.S. Food and Drug Administration [FDA] Tox21 Assay Overview: Measure of cell viability is critical in the cell-base assay. Analysis of cell viability is necessary for the characterization of cell responses to cytotoxic drugs and environmental stress. A RealTime-Glo MT Cell Viability Assay to monitor cell viability in real time of continues cell culture during 40 hours of compound treatment was used to screen Tox21 10K library compounds in Hek293 cells. The RealTime-Glo MT Cell Viability Assay is a nonlytic, homogeneous, bioluminescent method to measure cell viability in real time using a simple, plate-based method. The assay involves adding NanoLuc luciferase and a cell-permeant prosubstrate to cells in culture. Viable cells reduce the proprietary prosubstrate to generate a substrate for NanoLuc luciferase. This substrate diffuses from cells into the surrounding culture medium, where it is rapidly used by the NanoLuc Enzyme to produce a luminescent signal. The signal correlates with the number of viable cells, making the assay well suited for cytotoxicity studies.
Tox21 Assay Protocol Summary: The mixture of Hek293 cell suspension and reagents were dispensed at 600cells/6 ul/well in 1536-well tissue culture treated black solid bottom plates using a Multidrop dispenser. After the assay plates were incubated at a 37 C/5% CO2 incubator for 5 hours, 23 nL of compounds dissolved in DMSO, positive and negative controls was transferred to the assay plate by a pintool work station. The plates were incubated at 37 C for 40 hours. The luminescence intensity were measured at 0h, 8h, 16h, 24h, 32h and 40h time points using ViewLux plate reader during compound treatment.
(In general: Quantitative high-throughput screening tests each substance at several concentrations.)
Consider `CCN1CCC[C@H]1CNC(=O)c1c(O)c(Cl)cc(Cl)c1OC`, for which the “activity change, negative = cytotoxicity” value is 2.24% [at 35.3 µM].
In the case of `Cc1cc(O)cc2c1O[C@](C)(CCC[C@H](C)CCC[C@H](C)CCCC(C)C)CC2`, the “activity change, negative = cytotoxicity” value was 5.34% [at 35.3 µM].
As for `C[N+](C)(C)CCCCCC[N+](C)(C)C`, the Potency result is “inactive”.
For `CCn1ccnc1CC1COc2ccccc2O1` (stereo not given), the “activity change, negative = cytotoxicity” value was -3.95% [at 35.3 µM].
Regarding `NC(=O)Nc1ccccc1`, the “activity change, negative = cytotoxicity” value is 2%.
In the case of `CCOC(=O)C(=O)OCC`, the “activity change, negative = cytotoxicity” value was 23%.
For `CCN(CC)CCNC(=O)c1cc(S(C)(=O)=O)ccc1OC`, the “activity change, negative = cytotoxicity” value was 3.16% [at 35.3 µM].
In the case of `N=C(N)c1ccc2cc(OC(=O)c3ccc(N=C(N)N)cc3)ccc2c1`, the “activity change, negative = cytotoxicity” value was 7.57% [at 35.3 µM].
On the same count and under the same terms, the same measure for `CC(C)OC(=O)c1ccccc1`: -1.6%.
Regarding `CO[C@]12C[C@@H](COC(=O)c3cncc(Br)c3)CN(C)[C@@H]1Cc1cn(C)c3cccc2c13`, the Potency was 21.3 µM (active).
With `CC(=O)CC(C)C`, the “activity change, negative = cytotoxicity” value is 10.6%.
As for `CC/C=C\CC/C=C/CO`, the “activity change, negative = cytotoxicity” value is 1.19%.
The same measure, in the same setting: the same measure for `CCC=O`: 3.82%; for `C/C=C(\C)C#N`: -1.86%.
As to `C=C[Si](OC(=C)C)(OC(=C)C)OC(=C)C`, the “activity change, negative = cytotoxicity” value was 24.9%.
Consider `COC(=O)CCSCCC(=O)OC`, for which the “activity change, negative = cytotoxicity” value was 1.86%.
As for `CCN(CC)CCOCCOC(=O)C1(c2ccccc2)CCCC1`, the “activity change, negative = cytotoxicity” value is 2.94% [at 35.3 µM].
Turning to `O=C(O)c1ccccc1OP(=O)(O)O`, the “activity change, negative = cytotoxicity” value was -0.636% [at 35.3 µM].
`C=CCOCC(CC)(CO)COCC=C`: the “activity change, negative = cytotoxicity” value was 4.2%.
For the molecule `C=C1CC[C@H]2C[C@@H]1C2(C)C`, the “activity change, negative = cytotoxicity” value was 4.18%.
Take `CC(=O)Nc1ccc(S(N)(=O)=O)cc1`: the “activity change, negative = cytotoxicity” value was 20%.
Regarding `CCCCCCCCS(=O)(=O)Cl`, the “activity change, negative = cytotoxicity” value is 0.0996%.
Turning to `NS(=O)(=O)c1cc(C(=O)NN2C[C@H]3[C@H]4CCC(C4)[C@H]3C2)ccc1Cl`, the “activity change, negative = cytotoxicity” value was -12.2% [at 35.3 µM].
Take `O=C[C@H](O)[C@@H](O)[C@H](O)[C@H](O)CO`: the “activity change, negative = cytotoxicity” value was 17.6%.
For `NC(=O)c1cn(Cc2c(F)cccc2F)nn1`, the “activity change, negative = cytotoxicity” value is -0.404% [at 35.3 µM].
With `N[C@@H](C(=O)N[C@@H]1C(=O)N2C(C(=O)O)=C(Cl)CS[C@H]12)c1ccccc1`, the activity change, negative = cytotoxicity was 11.8% [at 6.97 µM].
`COC(=O)C1=C(C)NC(C)=C(C(=O)OC)C1c1ccccc1[N+](=O)[O-]`: the “activity change, negative = cytotoxicity” value was -0.546% [at 35.3 µM].
As for `O=C1OC(=O)C2CCCCC12` (stereo not given), the “activity change, negative = cytotoxicity” value was 0.0988%.
Regarding `CC(C)(C)c1ccc(O)c(O)c1`, the Potency is 40.2 µM (active) and 45.3 µM (active).
With `CCc1ccc(O)c(OC)c1`, the “activity change, negative = cytotoxicity” value was 11.8%.
With `N[C@H](C(=O)O)c1ccc(O)cc1`, the activity change, negative = cytotoxicity was 4.01% [at 15.8 µM].
For the molecule `Cc1[nH]c(=O)c(C#N)cc1-c1ccc2nccn2c1`, the “activity change, negative = cytotoxicity” value is 4.54% [at 35.3 µM].
As to `CC(C)(O)C#CC(C)(C)O`, the “activity change, negative = cytotoxicity” value is 0.617%.
Turning to `COc1ccc2c(c1)CCCC2=O`, the “activity change, negative = cytotoxicity” value is 4.35% [at 35.3 µM].
`CO[Si](CCCOCC1CO1)(OC)OC` (stereo not given): the Potency entry was “inactive”.
For the molecule `CCCCCCOC(=O)CCCCC(=O)OCCCCCC`, the “activity change, negative = cytotoxicity” value was 0.912%.
On to `O=C(CCCN1CCC(O)(c2cccc(C(F)(F)F)c2)CC1)c1ccc(F)cc1`, for which the Potency is 15.1 µM (active).
As to `CC1(C)C(O)C(C)(C)C1O` (stereo not given), the “activity change, negative = cytotoxicity” value is 3.73%.
As for `C[N+](C)(C)CC(O)CC(=O)[O-]` (stereo not given), the “activity change, negative = cytotoxicity” value is -4.84% [at 35.3 µM].
On to `c1cnc(N2CCN(Cc3ccc4c(c3)OCO4)CC2)nc1`, for which the “activity change, negative = cytotoxicity” value was 2.19% [at 35.3 µM].
